This passage reports growth results from PubChem BioAssay (NCI).

Among the test systems are SK-MEL-2 melanoma; EKVX NSCLC; SN12C renal; UO-31 renal; TK-10 renal; ACHN renal; A498 renal; CCRF-CEM leukemia; MOLT-4 leukemia; SR leukemia; RPMI-8226 leukemia; OVCAR-8 ovarian; OVCAR-5 ovarian; OVCAR-4 ovarian; SK-OV-3 ovarian; IGROV1 ovarian; OVCAR-3 ovarian; HS 578T breast; NCI/ADR-RES ovarian.
Test in all cases: NCI-60 one-dose screen, 48 h (100 = growth as untreated, 0 = no growth, -100 = all killed)
What all share (conditions): 10 µM unless noted

This is part of a sample that, as a whole, favours compounds with a hit. Of some 83,000 tested, about 20% had one in any assay.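 A percent growth of 40 corresponds to 60% growth inhibition; 0 means no net growth; -100 means all cells died. Active threshold: below 10.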 Values without a mark were called inactive. Calls of active or inactive are those of the source.

In the case of `COc1ccc(-c2coc3c(CO)c(O)ccc3c2=O)cc1`, the growth with SK-MEL-2 melanoma was 19.2%; with EKVX NSCLC, 72.1%; with SN12C renal, 10.1%; in the assay on UO-31 renal, 24.3%; in the assay on TK-10 renal, 75.2%; in the assay with ACHN renal it was 20.8%. Besides, the growth is 68.6% in the assay on A498 renal; 45.2% in the assay on CCRF-CEM leukemia; 91.3% with MOLT-4 leukemia; 25.5% in the assay on SR leukemia; 36.6% with RPMI-8226 leukemia; 73.6% in the assay on OVCAR-8 ovarian. In addition, the growth with OVCAR-5 ovarian was 102%; in the assay on OVCAR-4 ovarian it was 75.6%; in the assay on SK-OV-3 ovarian it was 84.7%; in the assay on IGROV1 ovarian it was 61.2%; with OVCAR-3 ovarian, 9.94% (active); in the assay on HS 578T breast, 57.2%. Moreover, the growth with NCI/ADR-RES ovarian is 86.3%.

For `COc1cc(-c2nc3ccccc3s2)ccc1OCc1nc2n(n1)S(=O)(=O)c1ccccc1N2C`, the growth was 85.9% in the assay with SK-MEL-2 melanoma; 53.6% in the assay on EKVX NSCLC; 107% with SN12C renal; 72.8% with UO-31 renal; 87.8% in the assay with TK-10 renal; 94.3% in the assay with ACHN renal. The growth with A498 renal is 89.9%; in the assay with CCRF-CEM leukemia it was 4.89% (active); in the assay on MOLT-4 leukemia it was 89.1%; in the assay with SR leukemia it was 27.1%; in the assay on RPMI-8226 leukemia, 61.2%; with OVCAR-8 ovarian it was 74.5%. Also, the growth was 99.1% in the assay with OVCAR-5 ovarian; 93.3% in the assay with OVCAR-4 ovarian; 84.6% in the assay on SK-OV-3 ovarian; 25.6% in the assay on IGROV1 ovarian; 48.7% with HS 578T breast; 93% in the assay with NCI/ADR-RES ovarian.

Turning to `CCOC(=O)c1cnc2c(OC)ccc(OC)c2c1Cl`, the growth with SK-MEL-2 melanoma is 127%; in the assay with EKVX NSCLC it was 115%; in the assay on SN12C renal, 110%; with UO-31 renal, 88.3%; with TK-10 renal it was 106%; in the assay on ACHN renal it was 100%. In addition, the growth in the assay on A498 renal was 91.8%; in the assay with CCRF-CEM leukemia, 5.54% (active); with MOLT-4 leukemia it was 113%; in the assay with SR leukemia, 115%; in the assay on RPMI-8226 leukemia, 100%; with OVCAR-8 ovarian, 101%. Also, the growth in the assay on OVCAR-5 ovarian is 109%; in the assay on OVCAR-4 ovarian it was 113%; in the assay with SK-OV-3 ovarian it was 100%; in the assay with IGROV1 ovarian, 117%; in the assay with OVCAR-3 ovarian it was 108%; in the assay on NCI/ADR-RES ovarian, 110%.

As for `CC/C(=C(\CC)c1ccc(OCCN(CC)CC)cc1)c1ccc(OCCN(CC)CC)cc1`, the growth in the assay with SK-MEL-2 melanoma was -8.16% (active); in the assay on EKVX NSCLC, 38%; in the assay with SN12C renal, 68.6%; in the assay on UO-31 renal, 24.4%; in the assay on TK-10 renal it was 48.6%; with ACHN renal, 42.5%. Moreover, the growth in the assay on A498 renal is 43.4%; in the assay on CCRF-CEM leukemia, 38.9%; in the assay with MOLT-4 leukemia, 42.6%; in the assay on SR leukemia it was -8.6% (active); with RPMI-8226 leukemia it was 18.3%; with OVCAR-8 ovarian, 53.3%. For the same molecule, the growth with OVCAR-5 ovarian is 38.7%; in the assay with OVCAR-4 ovarian, 38.1%; in the assay on SK-OV-3 ovarian, 64.2%; in the assay with IGROV1 ovarian it was 59.9%; with OVCAR-3 ovarian it was 45.5%; in the assay with NCI/ADR-RES ovarian it was 57.6%.

Turning to `CCC1S/C(=N\N=C(/C)c2cccs2)N(c2ccccc2)C1=O` (stereo unspecified), the growth was 141% in the assay with SK-MEL-2 melanoma; 105% in the assay on EKVX NSCLC; 135% with SN12C renal; 110% with UO-31 renal; 114% in the assay with TK-10 renal; 113% in the assay on ACHN renal. Further, the growth was 108% with A498 renal; -39.5% (active) in the assay with CCRF-CEM leukemia; 63.9% in the assay with MOLT-4 leukemia; 32.6% with SR leukemia; 110% with RPMI-8226 leukemia; 97.3% in the assay on OVCAR-8 ovarian. The growth was 111% with OVCAR-5 ovarian; 99.7% with OVCAR-4 ovarian; 121% in the assay on SK-OV-3 ovarian; -27.2% (active) with IGROV1 ovarian; 123% in the assay with HS 578T breast; 99% in the assay with NCI/ADR-RES ovarian.

Consider `NN=C(c1ccc(Cl)cc1)c1ccc(Cl)cc1`, for which the growth with SK-MEL-2 melanoma is 121%; in the assay with EKVX NSCLC, 108%; in the assay on SN12C renal it was 105%; in the assay on UO-31 renal, 81.8%; in the assay on TK-10 renal, 110%; in the assay on ACHN renal it was 101%. The growth in the assay on A498 renal is 96%; in the assay on CCRF-CEM leukemia, 89.3%; in the assay with MOLT-4 leukemia it was 97.8%; in the assay on SR leukemia, 104%; in the assay on RPMI-8226 leukemia, 102%; in the assay with OVCAR-8 ovarian, 104%. For the same molecule, the growth with OVCAR-5 ovarian was 95%; with OVCAR-4 ovarian, 103%; with SK-OV-3 ovarian, 105%; with IGROV1 ovarian, 119%; with OVCAR-3 ovarian, 107%; in the assay with NCI/ADR-RES ovarian, 108%.

As to `Cc1ccccc1C[P+](c1ccccc1)(c1ccccc1)c1ccccc1`, the growth is 2.07% (active) in the assay on SK-MEL-2 melanoma; 29.5% in the assay on EKVX NSCLC; 40.5% with SN12C renal; 76.6% with UO-31 renal; 36.1% with TK-10 renal; 71% in the assay with ACHN renal. The growth with A498 renal was 89.5%; with CCRF-CEM leukemia, 24.9%; with MOLT-4 leukemia it was 35.7%; in the assay on SR leukemia, 22.2%; in the assay with RPMI-8226 leukemia, 10%; with OVCAR-8 ovarian it was 18.7%. Besides, the growth was 55.2% in the assay with OVCAR-5 ovarian; 3.27% (active) in the assay on OVCAR-4 ovarian; 42.6% with SK-OV-3 ovarian; 20% in the assay with IGROV1 ovarian; 1.98% (active) in the assay on OVCAR-3 ovarian; 114% with NCI/ADR-RES ovarian.

On to `Cc1cc[n+](CCCC[n+]2ccc(C)cc2)cc1`, for which the growth in the assay on SK-MEL-2 melanoma is 124%; in the assay with EKVX NSCLC, 97.2%; in the assay on SN12C renal, 97.4%; in the assay with UO-31 renal, 96%; in the assay with TK-10 renal it was 107%; with ACHN renal it was 104%. Further, the growth in the assay with A498 renal is 121%; in the assay on CCRF-CEM leukemia, 91.7%; with MOLT-4 leukemia, 91.1%; in the assay with SR leukemia it was 97.3%; with RPMI-8226 leukemia, 94.2%; in the assay with OVCAR-8 ovarian, 108%. Further, the growth is 104% with OVCAR-5 ovarian; 114% in the assay with OVCAR-4 ovarian; 116% in the assay with SK-OV-3 ovarian; 99.7% with IGROV1 ovarian; 106% with OVCAR-3 ovarian; 104% in the assay with HS 578T breast. The growth in the assay on NCI/ADR-RES ovarian is 97.8%.
